Experimental findings from the supplement of paper PMC13094657 are described below.

± gives the standard deviation of the averaged measurements.

Test [1] deals with MDA-MB-231. In words: cell viability relative to vehicle unstimulated control (fraction); higher = more viable cells. To be noted: pre-treatment time: 18 h then 24 h IFNg/TNF.
The subject of test [2] is MDA-MB-231. In words: kynurenine production, fold change vs DMSO IFNg/TNF control; higher = more kynurenine produced (less inhibition). The following applies: pre-treatment time: 18 h then 24 h IFNg/TNF. The method in brief: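 After trichloroacetic acid and p-dimethylaminobenzaldehyde treatment, supernatants were read at 492 nm, with 0–100 μM standards. These came from MDA-MB-231 cells (7 × 10^4/well, 96-well plates) pre-treated 18 h with natural products in 0.1% DMSO and then exposed 24 h to IFNγ (1 U/ml) and TNF (6.25 ng/ml) at 37°C. Values for kynurenine production are fold changes over same-plate cytokine-stimulated vehicle wells, averaged over duplicate plates in the first screening round.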
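Throughout, for cell viability relative to vehicle unstimulated control: viability of the cells left after supernatant collection, read with Deep Blue dye added for 4 h, as absorbance at 570 nm minus 600 nm.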

As for `C/C=C(\C)C(=O)N[C@@H](c1ccccc1)[C@@H](O)C(=O)O[C@H]1C[C@@]2(O)[C@@H](OC(=O)c3ccccc3)[C@@H]3[C@]4(OC(C)=O)CO[C@@H]4C[C@H](O)[C@@]3(C)C(=O)[C@H](OC(C)=O)C(=C1C)C2(C)C` [Cephalomannine] (compound dose: 10 uM), in the test on MDA-MB-231 [1], the cell viability is 0.738 ± 0.071. Besides, the kynurenine production in the test with MDA-MB-231 [2] is 0.267 ± 0.06.

With `C=C(C)C(=O)O[C@H]1[C@@H]2[C@H](C)C(=O)O[C@@H]2C[C@@H](C)[C@@H]2C=CC(=O)[C@]21C` [Arnicolide D] (compound dose: 10 uM), in the test on MDA-MB-231 [1], the cell viability was found to be 0.784 ± 0.08. The kynurenine production in the test with MDA-MB-231 [2] turned out to be 0.153 ± 0.067.

Regarding `CC(C)C1=CC(=O)[C@@](C)(C2[C@H](O)C[C@@]3(C)[C@@H]4CC=C5[C@@H](CC[C@@H](OC6OCC(O)C(O)C6OC6OC(C)C(O)C(O)C6O)C5(C)C)[C@]4(C)C(=O)C[C@]23C)O1` (stereo partly drawn) [Picfeltarraenin IA] (compound dose: 10 uM), in the test on MDA-MB-231 [1], the cell viability stood at 0.9887 ± 0.0091. In addition, in the test with MDA-MB-231 [2], the kynurenine production came out at 0.901 ± 0.11.

For the compound `CC(=O)O[C@@H]1[C@H]2[C@@H](OC(=O)Cc3ccccc3)[C@@H](C)C[C@]2(OC(C)=O)C(=O)/C(C)=C/[C@@H]2[C@H](CC[C@]13CO3)C2(C)C` [Euphorbia Factor L1] (compound dose: 10 uM), the cell viability in the test on MDA-MB-231 [1] turned out to be 0.909 ± 0.045. In the test on MDA-MB-231 [2], the kynurenine production amounted to 1.11 ± 0.0098.

Turning to `C=C1[C@H](OC(=O)c2ccccc2)C[C@H]2[C@@H](/C=C(\C)C(=O)[C@@]3(OC(C)=O)C[C@H](C)[C@H](OC(=O)c4ccccc4)[C@@H]3[C@H]1OC(C)=O)C2(C)C` [Euphorbia Factor L2] (compound dose: 10 uM), the cell viability with MDA-MB-231 [1] is 0.847 ± 0.044. The kynurenine production with MDA-MB-231 [2] worked out at 0.5 ± 0.15.

With `Cc1cc(O)c2c(=O)c3c(O)cc(O)c4c5c(O)cc(O)c6c(=O)c7c(O)cc(C)c8c1c2c(c34)c(c78)c65` [Hypericin] (compound dose: 10 uM), the cell viability with MDA-MB-231 [1] was determined as 0.0887 ± 0.085. Also, the kynurenine production in the test with MDA-MB-231 [2] was found to be 0.103 ± 0.063.

Regarding `CC(=O)O[C@H]1C[C@H](O[C@H]2[C@@H](O)C[C@H](O[C@H]3[C@@H](O)C[C@H](O[C@H]4CC[C@@]5(C)[C@H](CC[C@@H]6[C@@H]5C[C@@H](O)[C@]5(C)[C@@H](C7=CC(=O)OC7)CC[C@]65O)C4)O[C@@H]3C)O[C@@H]2C)O[C@H](C)[C@H]1O[C@@H]1O[C@H](CO)[C@@H](O)[C@H](O)[C@H]1O` [Lanatoside C] (compound dose: 10 uM), the cell viability in the test with MDA-MB-231 [1] was determined as 0.607 ± 0.021. For the same compound, the kynurenine production with MDA-MB-231 [2] came to 0.149 ± 0.015.

`CC(C)=CCC[C@@](C)(O)[C@H]1CC[C@]2(C)[C@@H]1[C@H](O)C[C@@H]1[C@@]3(C)CC[C@H](O)C(C)(C)[C@@H]3[C@@H](O[C@@H]3O[C@H](CO)[C@@H](O)[C@H](O)[C@H]3O)C[C@]12C` [(20R)-Ginsenoside Rh1] (compound dose: 10 uM): the cell viability with MDA-MB-231 [1] amounted to 0.9611 ± 0.0044. The kynurenine production with MDA-MB-231 [2] was 0.887 ± 0.031.

On to `CC(=O)O[C@@]12C[C@@H](C)[C@@]3(O)[C@@H](C=C(CO)C[C@]4(O)C(=O)C(C)=C[C@@H]34)[C@@H]1C2(C)C` [Prostratin] (compound dose: 10 uM), for which the cell viability in the test with MDA-MB-231 [1] was 1.31 ± 0.36. Moreover, the kynurenine production in the test with MDA-MB-231 [2] was determined as 0.737 ± 0.025.

On to `CC(C)[C@]12O[C@H]1[C@@H]1O[C@@]13[C@@]1(C)CCC4=C(COC4=O)[C@@H]1C[C@@H]1O[C@@]13C2=O` [Triptonide] (compound dose: 10 uM), for which the cell viability in the test on MDA-MB-231 [1] amounted to 0.637 ± 0.069. Further, the kynurenine production with MDA-MB-231 [2] worked out at 0.218 ± 0.019.

`CC(=O)OC[C@]12[C@H](OC(C)=O)[C@H](OC(C)=O)[C@@H]3[C@@H](OC(C)=O)[C@@]14O[C@@]3(C)COC(=O)c1cccnc1CCC(C)C(=O)O[C@@H]([C@H](OC(=O)c1ccco1)[C@@H]2OC(C)=O)[C@]4(C)O` (stereo partly drawn) [Wilforgine] (compound dose: 10 uM): the cell viability in the test with MDA-MB-231 [1] came to 1.02 ± 0.14. Further, the kynurenine production with MDA-MB-231 [2] was determined as 1.04 ± 0.077.

Consider `CC(C)=CCC[C@](C)(O)[C@H]1CC[C@]2(C)[C@@H]1[C@H](O)C[C@@H]1[C@@]3(C)CC[C@H](O[C@@H]4O[C@H](CO)[C@@H](O)[C@H](O)[C@H]4O)C(C)(C)[C@@H]3CC[C@]12C` [Ginsenoside Rh2] (compound dose: 10 uM), for which, in the test with MDA-MB-231 [1], the cell viability stood at 0.908 ± 0.049. Further, in the test on MDA-MB-231 [2], the kynurenine production stood at 0.84 ± 0.19.

With `C=C1CC[C@H]2[C@@H](/C=C(\C)C(=O)[C@@]3(OC(C)=O)C[C@H](C)[C@H](OC(=O)c4ccccc4)[C@@H]3[C@H]1OC(C)=O)C2(C)C` [5,15-Diacetyl-3-benzoyllathyrol] (compound dose: 10 uM), in the test on MDA-MB-231 [1], the cell viability was 1.031 ± 0.01. The kynurenine production in the test with MDA-MB-231 [2] worked out at 0.94 ± 0.14.

Regarding `CC(C)(C)[C@]1(O)CC2OC(=O)CC23C(=O)OC2OC(=O)[C@H](O)C231` (stereo partly drawn) [Bilobalide] (compound dose: 10 uM), the cell viability in the test with MDA-MB-231 [1] came out at 1.01 ± 0.015. Moreover, the kynurenine production in the test on MDA-MB-231 [2] turned out to be 0.774 ± 0.031.
